TbREL1 inh: TbREL1 inhibition, primary screen | TbREL1 RNA ligation, FRET fluorescence | inhibition, % at 9.66 µM | AID 1117264 | hit rate 0.49% among 89,000 | P86926;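 active = inhibition above the mean inhibition across all screened compounds plus 3 SD, cut at about 11% in these data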;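 note: 0% = plate median of test wells and 100% = NSC42067 control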
Target sequence (P86926 whole entry, looked up): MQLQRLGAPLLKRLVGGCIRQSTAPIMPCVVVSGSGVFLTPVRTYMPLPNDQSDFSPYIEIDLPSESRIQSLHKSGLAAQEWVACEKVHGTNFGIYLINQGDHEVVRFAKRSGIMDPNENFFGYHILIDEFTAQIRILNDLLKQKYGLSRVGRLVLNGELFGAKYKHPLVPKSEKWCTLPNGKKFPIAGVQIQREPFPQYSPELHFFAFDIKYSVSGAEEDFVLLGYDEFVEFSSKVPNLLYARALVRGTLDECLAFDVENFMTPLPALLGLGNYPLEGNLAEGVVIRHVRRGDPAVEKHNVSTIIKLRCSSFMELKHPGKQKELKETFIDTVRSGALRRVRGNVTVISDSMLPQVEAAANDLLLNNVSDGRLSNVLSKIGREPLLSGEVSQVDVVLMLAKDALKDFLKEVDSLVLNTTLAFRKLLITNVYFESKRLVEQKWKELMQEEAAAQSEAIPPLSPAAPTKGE
TbREL1 confirm: TbREL1 inhibition, confirmation | shares compounds with TbREL1 inh | TbREL1 RNA ligation, FRET fluorescence | inhibition, % at 9.66 µM | hit rate 37% among 390;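 active = mean inhibition across replicates above a set limit taken from the earlier primary screen, cut at about 11% in these data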;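 note: 0% = REL1 with substrate and DMSO and 100% = REL1 plus control inhibitor NSC42067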
* marks the source's active call; other numbers are inactive results. Many of the other results were omitted from the sample, so hits are more common in it than they were.

SMILES	TbREL1 inh	others
Cc1ccccc1C(=O)N(Cc1ccccn1)CC1CCCO1 (centres undefined)	-3
COC(=O)[C@]12C[C@H](CC(=O)NCCc3ccccc3OC)C(=O)N(Cc3ccc(Cl)cc3Cl)C1=C[C@H](C1CCCC1)O[C@@H]2C	4
COc1cc(NC(=O)c2csc(N)n2)cc(C(=O)Nc2cccc(C(F)(F)F)c2)c1	-2
Fc1ccc(C2=Nn3c(nnc3C3CCCCC3)SC2)cc1	-2
O=C(NCc1ccc(F)c(F)c1)C1C2C=CC3(CN(Cc4ccccc4)C(=O)C13)O2 (centres undefined)	-2
COC1=CC(=O)c2nc(Cl)ccc2C1=O	20*	TbREL1 confirm=30*
Cc1onc(-c2c(F)cccc2Cl)c1C(=O)Nc1cc(S(=O)(=O)N2CCCCC2)ccc1O	22*	TbREL1 confirm=2
N#Cc1c(SCC(=O)Nc2nccs2)sc2c(O)cc(=O)[nH]c12	38*	TbREL1 confirm=23*
Cc1c(NC(=O)CN2C(=O)c3ccc([N+](=O)[O-])cc3C2=O)c(=O)n(-c2ccccc2)n1C	-2
[S-]c1nnc(-c2ccc(Br)cc2)n1-c1ccccc1.[Zn+2]	23*	TbREL1 confirm=17*
C=CCNCCCCOc1c(Cl)cc(C)cc1Br	7
Nc1ccc2nc(-c3cccnc3)[nH]c2c1	0
COc1ccc(C2C(C(=O)N3CCN(c4ccccc4C)CC3)CC(=O)N2c2ccc(OC)cc2)cc1 (centres undefined)	1
COc1ccc(CCNC(=O)c2cc3ccccn3n2)cc1	1
O=C(CSc1nnc(SCc2cccc3ccccc23)s1)c1ccc(F)cc1	-1
COC(=O)[C@]12C[C@H](CC(=O)N3CCN(C(=O)c4ccco4)CC3)C(=O)N(Cc3ccc(Cl)cc3Cl)C1=C[C@H](COCc1ccccc1)O[C@@H]2C	-6
O=C(NCCNC(=O)c1ccccn1)c1ccc(Cl)cc1	3
C[C@H]1[C@H](NC(=O)c2ccc(Cl)c(C(F)(F)F)c2)CC[C@@]23CCCN2C(=O)CCC[C@@H]13	-1
COC(=O)C1=C(C)N(C)C(=NCc2ccccc2C(F)(F)F)NC1c1ccc(C(F)(F)F)cc1 (centres undefined)	12*	TbREL1 confirm=10
COCCCNCCOc1ccc(C)cc1[N+](=O)[O-]	4
O=C(CN1CCN(Cc2ccccc2)CC1)Nc1ccc(-n2cnnn2)cc1	-1
COC(=O)C1=C(C)N(Cc2ccccc2C(F)(F)F)C(=NCc2ccc(OC)cc2)NC1c1ccc(Cl)cc1 (centres undefined)	12*	TbREL1 confirm=16*
Cc1ccc(NC(=O)Cc2ccc(OC(F)F)cc2)c(S(=O)(=O)N2CCOCC2)c1	-4
COc1cc(C(=O)NNC(=O)c2ccc(NC(C)=O)cc2)cc(OC)c1OC	1
Cc1onc(-c2ccccc2)c1C(=O)Nc1ccc(S(=O)(=O)N2CCCCC2)cc1	0
SMILES	TbREL1 inh	others
COC(=O)C1=C(C)N(Cc2ccccc2C(F)(F)F)C(=NCc2ccc(C(F)(F)F)cc2)NC1c1ccc(Cl)cc1 (centres undefined)	12*	TbREL1 confirm=18*
CCNC(=O)C1(C)CCCN(Cc2cc3ccccc3o2)C1 (centres undefined)	-2
CC(=O)Nc1ccccc1NC(=O)COc1cccc2ccccc12	0
COc1ccc(CCN(Cc2cccs2)S(=O)(=O)c2ccc(C)s2)cc1OC	-4
COc1ccccc1C1c2c(ncn(-c3ccccc3)c2=N)Oc2ccc3ccccc3c21 (centres undefined)	6
NC(=O)[C@@H]1CC2(CC(c3cccc(NC(=O)CC(c4ccccc4)c4ccccc4)c3)=NO2)CN1C(=O)c1ccc(Cl)cc1 (some centres undefined)	0
COc1ccc(-c2cn3nc(C)c(C)nc3n2)cc1OC	2
C/C(=N\Nc1cc(N2CCOCC2)nc(C)n1)c1cccc([N+](=O)[O-])c1	12*	TbREL1 confirm=2
Cn1c(SC2CCCC2)nnc1-c1ccco1	0
CCOC(=O)Cc1nnc(NC(=O)c2ncn[nH]2)s1	11*	TbREL1 confirm=7
CN(C(=O)CCn1nnc(-c2cccs2)n1)C1CCCCC1	-4
CCC[C@H]1[C@@H](NC(=O)C2CCCCC2)CC[C@@]23CCCN2C(=O)CCC[C@@H]13	36*	TbREL1 confirm=0
CCN1C(=NCc2ccco2)N[C@@H](c2cccc(C(F)(F)F)c2)C(C(=O)OC)=C1C	4
COC(=O)C1=C(C)N(Cc2cccc(C(F)(F)F)c2)C(=NCc2ccc(OC)cc2)NC1c1ccc(F)cc1 (centres undefined)	12*	TbREL1 confirm=14*
CCOC(=O)[C@]12CCCC=C1N(Cc1ccc(OC)cc1)C(=O)[C@@H]2CC(=O)NCC12CC3CC(CC(C3)C1)C2	1
CSc1nnc(SCC(=O)N(C)c2c(N)n(Cc3ccccc3)c(=O)[nH]c2=O)s1	7
CN(C(=O)COC(=O)c1cc([N+](=O)[O-])ccc1N1CCOCC1)C1CCCCC1	-2
CCOC(=O)[C@]12CCCC=C1N(CCCOC)C(=O)[C@@H]2CC(=O)NCc1cccc2ccccc12	-4
O=c1nc2s/c(=C\c3ccco3)c(=O)n2nc1Cc1ccc(F)cc1	1
O=C(Nc1c(-c2ccc(F)c(F)c2)nc2ncccn12)C1CC1	3
CN(C)/C=C1/C(=O)N(c2ccc([N+](=O)[O-])cc2)N=C1c1ccccc1	-1
NS(=O)(=O)c1ccc(NC(=O)c2cc(=O)c3ccccc3o2)cc1	6
Cc1ccc(S(=O)(=O)N2CCCC(C(=O)NCCN3CCC(Cc4ccccc4)CC3)C2)cc1 (centres undefined)	9
O=C(Nc1ccc(Br)cc1)OCCN1CCCC12CCC(c1ccccc1)CC2 (centres undefined)	3
Cc1nc2ccc(S(=O)(=O)NCC(=O)NCc3ccc(F)cc3)cc2s1	3
SMILES	TbREL1 inh	others
C[C@H]1C(c2ccccc2F)O[C@]2(C[C@H](O)c3c(ccc4ccccc34)O2)C[C@@H]1O (some centres undefined)	0
Cc1cc(C)cc(-c2c(C(=O)c3ccccc3)[nH]c(N)c2C(=O)NCCc2c[nH]c3ccccc23)c1	-5
COC(=O)C1=C(C)N(Cc2ccc(C(F)(F)F)cc2)C(=NCc2cccc(C(F)(F)F)c2)NC1c1ccccc1C(F)(F)F (centres undefined)	20*	TbREL1 confirm=25*
CN(C)CCNC(=O)/C=C/c1cn(-c2ccccc2)nc1-c1cc2ccccc2oc1=O	12*	TbREL1 confirm=4
COc1ccc(-n2c(SCC(=O)NNC(=S)Nc3ccccc3)nc3ccccc3c2=O)cc1	-5
COCCN(C(=O)/C=C/c1ccccc1)c1nnc(-c2cccnc2)s1	12*	TbREL1 confirm=-3
O=C(OCc1ccccc1)[C@H](Cc1ccccc1)NC(=O)[C@@H]1CC=C[C@@H]2CCN(C3CCCCC3)C(=O)[C@@H]21	0
Cc1ccc(NC(=O)c2ccc(CS(=O)(=O)Cc3ccccc3C)o2)c(C)c1	6
O=C(CSc1nnc(-c2cccnc2)n1-c1ccccc1)Nc1cccc2ccccc12	8
O=C(c1cc([N+](=O)[O-])cc([N+](=O)[O-])c1)N1CCN(Cc2ccc3c(c2)OCO3)CC1	-2
Fc1ccccc1-c1n[nH]c(=S)n1N=Cc1ccc(-c2ccccc2)cc1	0
CC1(C)CC(NC(=O)Nc2ccc([N+](=O)[O-])cc2)CC(C)(C)N1	0
CCOC(=O)Cn1c(=NC(=O)CC)sc2c(C)cc(C)cc21	-1
CN1CCCC1CCSc1ncccc1-c1nc2ccccc2[nH]1 (centres undefined)	1
CCCCN(C)C(=O)c1ccc(Nc2nc(C(N)Cc3ccc(C(F)(F)F)cc3)cs2)nc1 (centres undefined)	17*	TbREL1 confirm=13*

Screens as filed in PubChem BioAssay.
